In publication PMC5700166:
Numbering of substitutions follows the chain as printed.

Legend:
Test in all cases: protein-binding microarray (PBM); PBM: ~300 nM protein, 6 mM HEPES pH 7.8, 80 mM KCl, 0.5 mM EDTA, 0.5 mM EGTA, 6% glycerol, 35 ng/ul poly-dIdC, 1% milk, 1 h, room temperature; Ap Aiptasia and Nv Nematostella (sea anemones) / Co Capsaspora / Aq Amphimedon (sponge) / Dm Drosophila / Hu human; RHD is the Rel homology domain; high values mean tight binding
Conditions in all cases: dsDNA, one strand shown
[1] = biological target: T1, GST-Nv-NF-kB (Cys allele) (Nematostella vectensis, UniProt E5G601 2-411)
T1 sequence: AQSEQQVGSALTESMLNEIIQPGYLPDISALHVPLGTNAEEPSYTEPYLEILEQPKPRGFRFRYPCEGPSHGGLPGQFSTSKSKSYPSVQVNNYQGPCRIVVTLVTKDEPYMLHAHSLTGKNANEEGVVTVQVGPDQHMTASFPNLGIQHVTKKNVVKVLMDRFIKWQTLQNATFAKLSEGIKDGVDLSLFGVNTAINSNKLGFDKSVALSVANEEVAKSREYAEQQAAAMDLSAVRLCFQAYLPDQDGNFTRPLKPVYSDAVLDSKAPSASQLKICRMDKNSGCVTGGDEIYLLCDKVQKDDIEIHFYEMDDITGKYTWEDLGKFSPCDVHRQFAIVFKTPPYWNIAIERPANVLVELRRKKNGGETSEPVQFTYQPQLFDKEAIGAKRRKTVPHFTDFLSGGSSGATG

GST-Aq-NF-kB = biological target: T2, GST-Aq-NF-kB (Amphimedon queenslandica, UniProt A9Y5G7 2-389)
T2 sequence: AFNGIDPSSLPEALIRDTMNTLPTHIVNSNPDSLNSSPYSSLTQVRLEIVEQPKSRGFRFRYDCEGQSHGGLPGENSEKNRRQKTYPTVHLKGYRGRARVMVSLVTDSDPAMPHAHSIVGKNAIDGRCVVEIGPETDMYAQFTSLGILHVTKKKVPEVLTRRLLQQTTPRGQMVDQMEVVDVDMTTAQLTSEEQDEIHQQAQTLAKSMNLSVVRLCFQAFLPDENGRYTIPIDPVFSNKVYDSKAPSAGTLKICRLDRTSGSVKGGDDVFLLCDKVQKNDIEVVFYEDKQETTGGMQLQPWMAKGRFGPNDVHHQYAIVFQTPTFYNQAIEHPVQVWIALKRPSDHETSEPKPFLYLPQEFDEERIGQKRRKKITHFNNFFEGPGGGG

GST-Ap-NF-kB RHD = biological target: T3, GST-Ap-NF-kB RHD (Exaiptasia pallida (Aiptasia), UniProt A0A913YAJ5 2-422)
T3 sequence: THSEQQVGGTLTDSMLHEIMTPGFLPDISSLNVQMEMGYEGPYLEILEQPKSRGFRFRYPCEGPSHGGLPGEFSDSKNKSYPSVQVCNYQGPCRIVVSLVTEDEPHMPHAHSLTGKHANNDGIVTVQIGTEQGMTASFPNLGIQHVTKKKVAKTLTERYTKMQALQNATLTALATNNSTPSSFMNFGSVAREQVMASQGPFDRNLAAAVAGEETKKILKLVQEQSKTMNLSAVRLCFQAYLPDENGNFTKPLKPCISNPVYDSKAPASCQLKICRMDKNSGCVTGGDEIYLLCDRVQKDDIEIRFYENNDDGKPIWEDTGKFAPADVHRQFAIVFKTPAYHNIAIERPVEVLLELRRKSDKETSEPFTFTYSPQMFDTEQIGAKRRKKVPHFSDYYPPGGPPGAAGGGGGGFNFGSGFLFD

GST-Dm-Relish = biological target: T4, GST-Dm-Relish (Drosophila melanogaster, UniProt Q94527 99-473)
T4 sequence: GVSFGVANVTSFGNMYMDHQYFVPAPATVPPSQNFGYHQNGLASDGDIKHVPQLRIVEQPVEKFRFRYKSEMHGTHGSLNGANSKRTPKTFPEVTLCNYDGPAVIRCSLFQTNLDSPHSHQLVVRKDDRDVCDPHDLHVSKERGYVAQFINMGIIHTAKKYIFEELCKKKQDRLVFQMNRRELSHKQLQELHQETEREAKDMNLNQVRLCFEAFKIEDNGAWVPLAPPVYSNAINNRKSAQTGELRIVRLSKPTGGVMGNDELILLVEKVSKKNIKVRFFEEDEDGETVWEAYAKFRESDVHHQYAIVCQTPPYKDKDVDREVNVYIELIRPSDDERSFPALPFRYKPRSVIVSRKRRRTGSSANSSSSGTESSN

GST-Co-NF-kB = biological target: T5, GST-Co-NF-kB (Capsaspora owczarzaki, UniProt F1ARL5 200-546)
T5 sequence: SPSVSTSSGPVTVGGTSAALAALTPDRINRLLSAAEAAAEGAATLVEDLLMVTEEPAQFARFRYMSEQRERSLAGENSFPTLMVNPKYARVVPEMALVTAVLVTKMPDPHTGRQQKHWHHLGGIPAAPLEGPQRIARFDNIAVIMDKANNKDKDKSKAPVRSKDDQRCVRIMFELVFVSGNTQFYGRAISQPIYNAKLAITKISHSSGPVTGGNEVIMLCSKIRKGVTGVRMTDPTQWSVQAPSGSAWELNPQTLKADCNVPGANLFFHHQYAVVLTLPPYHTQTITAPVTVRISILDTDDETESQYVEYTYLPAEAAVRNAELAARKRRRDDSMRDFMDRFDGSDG

[2] = biological target: T6, GST-Nv-NF-kB (Ser allele) (Nematostella vectensis, UniProt A7UNT2 2-411)
T6 sequence: T1 sequence with Q21R, C66S, S207N, E215Q, V217A, E225K, A268E, D399E

CCGATTAACATCAAGAAATTTCCTGATGTTAATCGGGTCTTGATTCGCTTGACGCTGCTG
binding signal [1]: 1.11 z-score
binding signal (GST-Aq-NF-kB): 2.06 z-score

CCGATTAACATCACGGGATCTCCTGATGTTAATCGGGTCTTGATTCGCTTGACGCTGCTG
binding signal (GST-Ap-NF-kB RHD): 2.16 z-score
binding signal (GST-Dm-Relish): 4.06 z-score
binding signal (GST-Aq-NF-kB): 3.77 z-score

CCGATTAACATCAGGTGTTCCCATGATGTTAATCGGGTCTTGATTCGCTTGACGCTGCTG
binding signal (GST-Ap-NF-kB RHD): 1.43 z-score
binding signal (GST-Co-NF-kB): 1.45 z-score
binding signal (GST-Dm-Relish): 5.22 z-score
binding signal (GST-Aq-NF-kB): 2.04 z-score

CCGATTAACATCAGGAATCCCAATGATGTTAATCGGGTCTTGATTCGCTTGACGCTGCTG
binding signal (GST-Ap-NF-kB RHD): 1.71 z-score
binding signal (GST-Dm-Relish): 7.14 z-score
binding signal (GST-Aq-NF-kB): 1.48 z-score

CCGATTAACATCAGGAATGCCCATGATGTTAATCGGGTCTTGATTCGCTTGACGCTGCTG
binding signal (GST-Ap-NF-kB RHD): 1.27 z-score
binding signal (GST-Dm-Relish): 1.49 z-score
binding signal (GST-Aq-NF-kB): 1.96 z-score

CCGATTAACATCACGGGCTTTCCTGATGTTAATCGGGTCTTGATTCGCTTGACGCTGCTG
binding signal (GST-Ap-NF-kB RHD): 1.64 z-score
binding signal (GST-Dm-Relish): 3.81 z-score
binding signal (GST-Aq-NF-kB): 4.66 z-score

CCGATTAACATCAGCGGAATTCCTGATGTTAATCGGGTCTTGATTCGCTTGACGCTGCTG
binding signal (GST-Ap-NF-kB RHD): 1.33 z-score
binding signal (GST-Dm-Relish): 2.27 z-score
binding signal (GST-Aq-NF-kB): 1.89 z-score

CCGATTAACATCACGGGATGCCCTGATGTTAATCGGGTCTTGATTCGCTTGACGCTGCTG
binding signal (GST-Ap-NF-kB RHD): 1.03 z-score
binding signal (GST-Dm-Relish): 5.65 z-score
binding signal (GST-Aq-NF-kB): 3.09 z-score

CCGATTAACATCAATACCCCCCCTGATGTTAATCGGGTCTTGATTCGCTTGACGCTGCTG
binding signal (GST-Ap-NF-kB RHD): 6.7 z-score
binding signal (GST-Co-NF-kB): 6.7 z-score
binding signal (GST-Dm-Relish): 5.66 z-score
binding signal (GST-Aq-NF-kB): 4.66 z-score

CCGATTAACATCAAGGGCATCCCTGATGTTAATCGGGTCTTGATTCGCTTGACGCTGCTG
binding signal (GST-Ap-NF-kB RHD): 1.42 z-score
binding signal (GST-Dm-Relish): 5.6 z-score
binding signal (GST-Aq-NF-kB): 2.86 z-score

CCGATTAACATCAGGAAAGCCCATGATGTTAATCGGGTCTTGATTCGCTTGACGCTGCTG
binding signal (GST-Ap-NF-kB RHD): 1.24 z-score
binding signal (GST-Dm-Relish): 4.29 z-score
binding signal (GST-Aq-NF-kB): 3.12 z-score

CCGATTAACATCACGGGATTGCCTGATGTTAATCGGGTCTTGATTCGCTTGACGCTGCTG
binding signal (GST-Ap-NF-kB RHD): 1.39 z-score
binding signal (GST-Dm-Relish): 2.08 z-score
binding signal (GST-Aq-NF-kB): 2.41 z-score

CCGATTAACATCAGGAATATTCCTGATGTTAATCGGGTCTTGATTCGCTTGACGCTGCTG
binding signal [1]: 1.22 z-score
binding signal (GST-Aq-NF-kB): 1.34 z-score

CCGATTAACATCACGGCAACCCCTGATGTTAATCGGGTCTTGATTCGCTTGACGCTGCTG
binding signal (GST-Ap-NF-kB RHD): 1.78 z-score
binding signal (GST-Dm-Relish): 1.46 z-score
binding signal (GST-Aq-NF-kB): 2.35 z-score

CCGATTAACATCACGGAAATTTATGATGTTAATCGGGTCTTGATTCGCTTGACGCTGCTG
binding signal (GST-Co-NF-kB): 1.07 z-score
binding signal (GST-Dm-Relish): 1.11 z-score
binding signal (GST-Aq-NF-kB): 1.74 z-score

CCGATTAACATCACCCATGGGAATGATGTTAATCGGGTCTTGATTCGCTTGACGCTGCTG
binding signal [1]: 1.13 z-score
binding signal (GST-Co-NF-kB): 2.05 z-score
binding signal (GST-Dm-Relish): 1.03 z-score
binding signal (GST-Aq-NF-kB): 2.51 z-score

CCGATTAACATCAACTATCCCGCTGATGTTAATCGGGTCTTGATTCGCTTGACGCTGCTG
binding signal (GST-Co-NF-kB): 1.37 z-score
binding signal (GST-Aq-NF-kB): 1.07 z-score

CCGATTAACATCAGGGCAGTACCTGATGTTAATCGGGTCTTGATTCGCTTGACGCTGCTG
binding signal [1]: 1.21 z-score
binding signal (GST-Dm-Relish): 1.84 z-score
binding signal (GST-Aq-NF-kB): 3.03 z-score

CCGATTAACATCAGGAAGTTACCTGATGTTAATCGGGTCTTGATTCGCTTGACGCTGCTG
binding signal [1]: 1.29 z-score
binding signal [2]: 1.31 z-score
binding signal (GST-Dm-Relish): 2.36 z-score
binding signal (GST-Aq-NF-kB): 2.57 z-score

CCGATTAACATCAACCATGGGAATGATGTTAATCGGGTCTTGATTCGCTTGACGCTGCTG
binding signal [1]: 1.18 z-score
binding signal (GST-Co-NF-kB): 1.67 z-score
binding signal (GST-Aq-NF-kB): 1.99 z-score

CCGATTAACATCAGGAATTTACCTGATGTTAATCGGGTCTTGATTCGCTTGACGCTGCTG
binding signal [1]: 3.18 z-score
binding signal (GST-Dm-Relish): 4.54 z-score
binding signal (GST-Aq-NF-kB): 4.81 z-score

CCGATTAACATCAACGGAAATTCTGATGTTAATCGGGTCTTGATTCGCTTGACGCTGCTG
binding signal (GST-Co-NF-kB): 1.34 z-score
binding signal (GST-Aq-NF-kB): 1.24 z-score

CCGATTAACATCAAGGAATTTCCTGATGTTAATCGGGTCTTGATTCGCTTGACGCTGCTG
binding signal [1]: 1.75 z-score
binding signal (GST-Dm-Relish): 2.04 z-score
binding signal (GST-Aq-NF-kB): 4.35 z-score

CCGATTAACATCAGAAATGGGAATGATGTTAATCGGGTCTTGATTCGCTTGACGCTGCTG
binding signal [1]: 2.45 z-score
binding signal (GST-Co-NF-kB): 1.87 z-score
binding signal (GST-Aq-NF-kB): 2.5 z-score

CCGATTAACATCAATTCCCATGATGATGTTAATCGGGTCTTGATTCGCTTGACGCTGCTG
binding signal [1]: 2.46 z-score
binding signal (GST-Co-NF-kB): 1.75 z-score
binding signal (GST-Aq-NF-kB): 1.67 z-score
